# Measurements as given in PubChem BioAssay (EPA / NIEHS).
# Inconclusive results are not listed. Activity calls are given as the source filed them. How the source made its calls, unless noted: active means hit-call score of the fitted dose curve at least 0.9, where 1 is the maximum; inconclusive means response in the unintended direction; inactive means score below 0.9.
# Assays:
# [1] = molecular target: Estrogen receptor (Homo sapiens) (UniProt P03372); experiment: OT_ERa_GFPERaERE_0480: Odyssey Thera (OT) 8-hour HeLa Transcription Induction Assay for Estrogen Receptor (AID 2283381; active means hit-call score of the fitted dose curve at least 0.9, where 1 is the maximum; inactive means score below 0.9)
# Chain of Estrogen receptor (Homo sapiens) (P03372 whole entry, looked up): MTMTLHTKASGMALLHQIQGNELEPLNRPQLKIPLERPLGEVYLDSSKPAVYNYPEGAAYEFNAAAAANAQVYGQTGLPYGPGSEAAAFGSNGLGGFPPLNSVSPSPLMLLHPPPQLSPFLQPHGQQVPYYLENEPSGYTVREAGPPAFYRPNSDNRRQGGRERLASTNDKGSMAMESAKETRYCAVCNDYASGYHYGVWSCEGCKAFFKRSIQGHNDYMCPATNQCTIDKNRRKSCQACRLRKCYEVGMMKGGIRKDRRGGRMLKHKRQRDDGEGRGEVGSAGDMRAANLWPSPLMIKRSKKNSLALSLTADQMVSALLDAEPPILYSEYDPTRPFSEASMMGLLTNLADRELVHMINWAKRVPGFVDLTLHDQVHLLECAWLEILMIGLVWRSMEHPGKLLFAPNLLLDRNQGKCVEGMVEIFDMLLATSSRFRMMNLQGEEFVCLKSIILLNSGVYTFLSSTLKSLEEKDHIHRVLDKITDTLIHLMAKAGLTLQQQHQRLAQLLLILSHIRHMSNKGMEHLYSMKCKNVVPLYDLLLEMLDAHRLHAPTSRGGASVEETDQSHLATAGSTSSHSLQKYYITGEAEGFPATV
# In short: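 HeLa cells dosed with compound and imaged by fluorescence microscopy at 8 h; GFP induction from an ERE reporter quantified by high-content image analysis and fitted as gain of signal against DMSO baseline.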
# [2] = molecular target: Estrogen receptor (Homo sapiens) (UniProt P03372); experiment: OT_ERa_GFPERaERE_0120: Odyssey Thera (OT) 2-hour HeLa Transcription Induction Assay for Estrogen Receptor (AID 2283382)
# In short: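 HeLa cells were dosed with test chemical and read 2 hours later for GFP-ERα/ERE-linked fluorescent protein induction by fluorescence microscopy. Gain-of-signal was fitted relative to DMSO baseline, quantified by high content image analysis.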
# [3] = molecular target: Retinoic acid receptor RXR-alpha (Homo sapiens) (UniProt P19793); experiment: OT_NURR1_NURR1RXRa_0480: Odyssey Thera (OT) 8-hour HEK293T Protein Complementation Assay for Nurr1/retinoid X receptor (RXR) (AID 2283385)
# Chain of Retinoic acid receptor RXR-alpha (Homo sapiens) (P19793 whole entry, looked up, the tested form may be a part): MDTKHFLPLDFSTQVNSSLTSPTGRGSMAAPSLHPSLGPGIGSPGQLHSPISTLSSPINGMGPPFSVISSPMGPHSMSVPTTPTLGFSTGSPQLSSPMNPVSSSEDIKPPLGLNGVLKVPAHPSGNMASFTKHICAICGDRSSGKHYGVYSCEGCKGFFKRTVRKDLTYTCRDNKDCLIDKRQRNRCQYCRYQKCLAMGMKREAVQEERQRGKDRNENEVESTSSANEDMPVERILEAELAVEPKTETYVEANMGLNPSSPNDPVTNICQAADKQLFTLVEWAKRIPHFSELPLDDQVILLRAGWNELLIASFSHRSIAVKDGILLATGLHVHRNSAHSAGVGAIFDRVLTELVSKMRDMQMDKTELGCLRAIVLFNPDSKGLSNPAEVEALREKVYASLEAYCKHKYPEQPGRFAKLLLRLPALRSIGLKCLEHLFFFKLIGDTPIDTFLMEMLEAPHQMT
# In short: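 HEK293T cells expressing Nurr1 and RXRα fused to reporter fragments were dosed with compound for 8 hours. Complex formation was read as fluorescence intensity and analysed as gain of signal against DMSO as baseline.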
# [4] = molecular target: Retinoic acid receptor RXR-alpha (Homo sapiens) (UniProt P19793); experiment: OT_NURR1_NURR1RXRa_1440: Odyssey Thera (OT) 24-hour HEK293T Protein Complementation Assay for Nurr1/retinoid X receptor (RXR) (AID 2283386)
# In short: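 HEK293T cells were dosed with compound and read 24 h later by fluorescence intensity in a protein-fragment complementation format, where Nurr1–RXRα interaction reconstitutes a split reporter. Activity was fitted as gain of signal relative to DMSO baseline.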
# [5] = ATG_XTT_Cytotoxicity: Cytotoxicity Assessment in the Attagene TRANS-FACTORIAL HepG2 Assay (AID 2283584);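 on AC50: cells exposed to compound for 24 h before reading; active means loss of viability signal versus DMSO baseline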
# In short: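 Cells: human HepG2, transiently transfected with MRTU reporter constructs. Exposure 24 h. Readout: XTT, cell number. Baseline/neg ctrl DMSO; loss-of-signal scored.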
# [6] = molecular target: Bile acid receptor (Homo sapiens) (UniProt Q96RI1); experiment: OT_FXR_FXRSRC1_0480: Odyssey Thera (OT) 8-hour HEK293T Protein-Complementation Assay for Farnesoid X receptor/SRC-1 Co-activator (AID 2283383)
# Chain of Bile acid receptor (Homo sapiens) (Q96RI1 whole entry, looked up, the tested form may be a part): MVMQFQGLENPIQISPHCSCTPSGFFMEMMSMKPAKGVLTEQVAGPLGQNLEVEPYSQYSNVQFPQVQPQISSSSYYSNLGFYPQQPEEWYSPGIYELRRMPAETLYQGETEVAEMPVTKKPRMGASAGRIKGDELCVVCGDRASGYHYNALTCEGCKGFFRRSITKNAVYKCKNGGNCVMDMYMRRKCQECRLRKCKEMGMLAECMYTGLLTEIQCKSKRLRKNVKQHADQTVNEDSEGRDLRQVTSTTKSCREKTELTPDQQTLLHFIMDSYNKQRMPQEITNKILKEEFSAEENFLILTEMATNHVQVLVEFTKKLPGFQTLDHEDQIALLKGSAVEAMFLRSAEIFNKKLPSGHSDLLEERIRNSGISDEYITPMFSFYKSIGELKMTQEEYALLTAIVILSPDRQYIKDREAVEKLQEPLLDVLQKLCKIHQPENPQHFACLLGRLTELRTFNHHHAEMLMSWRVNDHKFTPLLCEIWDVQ
# In short: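 HEK293T cells expressing FXR and SRC-1 fused to reporter fragments were dosed with compound for 8 h; fluorescence from the reconstituted reporter marked co-activator recruitment. Gain of signal was fitted against the DMSO baseline.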
# [7] = molecular target: Bile acid receptor (Homo sapiens) (UniProt Q96RI1); experiment: OT_FXR_FXRSRC1_1440: Odyssey Thera (OT) 24-hour HEK293T Protein-Complementation Assay for Farnesoid X receptor/SRC-1 Co-activator (AID 2283384)
# In short: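 HEK293T cells were dosed with compound and read 24 h later by fluorescence intensity from protein-fragment complementation reporting FXR/SRC-1 co-activator interaction. Gain of signal was fitted relative to DMSO negative control as baseline.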
# [8] = molecular target: Peroxisome proliferator-activated receptor gamma (Homo sapiens) (UniProt P37231); experiment: OT_PPARg_PPARgSRC1_1440: Odyssey Thera (OT) 24-hour Protein-Complementation Assay for Peroxisome Proliferator-activated Receptor Gamma/ SRC-1 Co-activator (AID 2283388);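 further: nuclear to cytoplasmic ratio of reconstituted Venus YFP fluorescence in fixed imaged cells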
# Chain of Peroxisome proliferator-activated receptor gamma (Homo sapiens) (P37231 whole entry, looked up, the tested form may be a part): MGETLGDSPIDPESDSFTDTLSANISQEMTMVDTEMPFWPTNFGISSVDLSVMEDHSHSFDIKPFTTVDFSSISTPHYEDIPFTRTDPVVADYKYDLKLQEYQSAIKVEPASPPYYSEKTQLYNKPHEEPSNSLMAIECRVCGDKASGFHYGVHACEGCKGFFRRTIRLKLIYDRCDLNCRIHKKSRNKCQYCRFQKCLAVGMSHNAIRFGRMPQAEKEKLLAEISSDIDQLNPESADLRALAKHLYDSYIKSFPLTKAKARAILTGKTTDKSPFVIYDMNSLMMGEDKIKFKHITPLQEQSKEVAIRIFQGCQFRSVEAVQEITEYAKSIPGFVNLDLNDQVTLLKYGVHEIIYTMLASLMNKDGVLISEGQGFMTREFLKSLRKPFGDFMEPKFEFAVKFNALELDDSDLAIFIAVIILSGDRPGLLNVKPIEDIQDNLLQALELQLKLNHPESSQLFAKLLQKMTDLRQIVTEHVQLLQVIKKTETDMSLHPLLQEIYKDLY
# In short: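 Protein-fragment complementation between PPARg and coactivator SRC-1 was measured by fluorescence imaging in transiently transfected HEK293T cells after 24 h treatment. Signal was quantified as N/C ratio in the 488 nm channel, with DMSO as negative control.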
# [9] = molecular target: Peroxisome proliferator-activated receptor gamma (Homo sapiens) (UniProt P37231); experiment: OT_PPARg_PPARgSRC1_0480: Odyssey Thera (OT) 8-hour Protein-Complementation Assay for Peroxisome Proliferator-activated Receptor Gamma / SRC-1 Co-activator (AID 2283387);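 further: nuclear to cytoplasmic split Venus YFP fluorescence ratio reporting PPARg SRC-1 interaction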
# In short: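 Split-YFP (IFP1/IFP2) PPARg/SRC-1 reporter, HEK293T, 37 °C, 5% CO2; 8 h compound; formaldehyde fix + Draq5; high-content imaging, N/C ratio, ≥350 cells/image, positive direction vs DMSO.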
# [10] = CEETOX_H295R_11DCORT: CeeTox H295R High-throughput Steroidogenesis Assay for 11-Deoxycortisol (11DCORT) (AID 2283432; active means hit-call score of the fitted dose curve at least 0.9, where 1 is the maximum; inactive means score below 0.9;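 on AC50: 11-deoxycortisol secreted into the medium measured by LC-MS/MS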); settings: actives raise or lower the signal
# In short: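 Steroidogenesis in human H295R cells: 48 h chemical exposure after forskolin priming, 11-deoxycortisol measured by LC-MS/MS.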
# [11] = CEETOX_H295R_OHPREG: CeeTox H295R High-throughput Steroidogenesis Assay for OH-Pregnenolone (OHPREG) (AID 2283434; active means hit-call score of the fitted dose curve at least 0.9, where 1 is the maximum; inactive means score below 0.9); settings: actives raise or lower the signal
# In short: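 H295R cells pre-stimulated 48 h with 10 uM forskolin, then exposed 48 h to chemical in 0.1% DMSO. 17alpha-hydroxypregnenolone in medium quantified by MTBE extraction and HPLC-MS/MS; bidirectional fit versus DMSO, viability checked by MTT.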
# [12] = CEETOX_H295R_OHPROG: CeeTox H295R High-throughput Steroidogenesis Assay for OH-Progesterone (OHPROG) (AID 2283435; active means hit-call score of the fitted dose curve at least 0.9, where 1 is the maximum; inactive means score below 0.9); settings: actives raise or lower the signal
# In short: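 H295R human adrenal cells were prestimulated 48 h with 10 uM forskolin, then exposed 48 h to test chemical (0.1% DMSO final). 17alpha-hydroxyprogesterone in medium was measured by HPLC-MS/MS after MTBE extraction; bidirectional fitting vs DMSO.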
# [13] = CEETOX_H295R_CORTISOL: CeeTox H295R High-throughput Steroidogenesis Assay for Cortisol (AID 2283438; active means hit-call score of the fitted dose curve at least 0.9, where 1 is the maximum; inactive means score below 0.9;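 further: cortisol secreted into medium quantified by LC-MS/MS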); settings: actives raise or lower the signal
# In short: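 H295R human adrenal cells were prestimulated 48 h with 10 uM forskolin, then exposed 48 h to test chemical (0.1% DMSO final). Medium cortisol was quantified by HPLC-MS/MS after MTBE extraction; bidirectional fitting relative to DMSO baseline.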
# [14] = CEETOX_H295R_DOC: CeeTox H295R High-throughput Steroidogenesis Assay for DOC (AID 2283439; active means hit-call score of the fitted dose curve at least 0.9, where 1 is the maximum; inactive means score below 0.9); settings: actives raise or lower the signal
# In short: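 H295R adrenal cells prestimulated 48 h with 10 uM forskolin, then exposed 48 h to test chemical (0.1% DMSO final). Medium 11-deoxycorticosterone extracted with MTBE, quantified by HPLC-MS/MS; bidirectional fit versus DMSO baseline; MTT viability in same wells.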
# [15] = CEETOX_H295R_PROG: CeeTox H295R High-throughput Steroidogenesis Assay for Progesterone (PROG) (AID 2283442; active means hit-call score of the fitted dose curve at least 0.9, where 1 is the maximum; inactive means score below 0.9;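 further: human H295R adrenal cells primed with 10 µM forskolin before dosing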); settings: actives raise or lower the signal
# In short: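 Steps: seed H295R cells and let them adhere overnight; prime 48 h with 10 uM forskolin; dose with compound in DMSO at 0.1% final for 48 h; extract medium steroids with MTBE; measure progesterone by LC-MS/MS. MTT viability was run in the same wells.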
# [16] = CEETOX_H295R_CORTIC: CeeTox H295R High-throughput Steroidogenesis Assay for Corticosterone (CORTIC) (AID 2283437; active means hit-call score of the fitted dose curve at least 0.9, where 1 is the maximum; inactive means score below 0.9;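 further: corticosterone secreted into medium quantified by mass spectrometry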); settings: actives raise or lower the signal
# In short: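 H295R adrenal cells prestimulated 48 hours with 10 uM forskolin, then exposed 48 hours to chemical in 0.1% DMSO. Corticosterone in medium measured by HPLC-MS/MS after MTBE extraction; MTT viability in the same wells; bidirectional fit versus DMSO.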
structure (smiles),measurement,setting,value
C1COCCN1,outcome,[1],inactive
same,outcome,[2],inactive
same,outcome,[3],inactive
same,outcome,[4],inactive
same,outcome,[5],inactive
CCCCCCOC(=O)c1ccccc1O,outcome,[1],inactive
same,outcome,[2],inactive
same,outcome,[6],inactive
same,outcome,[7],inactive
same,outcome,[3],inactive
same,outcome,[4],inactive
same,outcome,[8],inactive
same,outcome,[5],inactive
CCCCC(CC)COP(=O)(O)OCC(CC)CCCC (stereo not given),outcome,[1],inactive
same,outcome,[2],inactive
same,outcome,[6],inactive
same,AC50,[7],71.8 µM (active)
same,outcome,[3],inactive
same,AC50,[9],64.4 µM (active)
same,AC50,[8],67.8 µM (active)
same,AC50,[5],146 µM (active)
CCCCOc1ccc(N)cc1,outcome,[1],inactive
same,outcome,[2],inactive
same,outcome,[6],inactive
same,AC50,[7],36.9 µM (active)
same,outcome,[3],inactive
same,outcome,[4],inactive
same,outcome,[9],inactive
same,outcome,[8],inactive
O=C(OCCOCCOCCOC(=O)c1ccccc1)c1ccccc1,outcome,[1],inactive
same,outcome,[2],inactive
same,outcome,[6],inactive
same,outcome,[7],inactive
same,outcome,[8],inactive
same,outcome,[5],inactive
CC(CCl)OP(=O)(OC(C)CCl)OC(C)CCl (stereo not given),outcome,[1],inactive
same,outcome,[2],inactive
same,outcome,[6],inactive
same,outcome,[7],inactive
same,outcome,[3],inactive
same,outcome,[8],inactive
same,outcome,[5],inactive
CNC(=S)NC,outcome,[1],inactive
same,outcome,[2],inactive
same,outcome,[6],inactive
same,outcome,[7],inactive
same,outcome,[3],inactive
same,outcome,[9],inactive
same,outcome,[8],inactive
same,outcome,[5],inactive
CCN(Cc1cccc(S(=O)(=O)O)c1)c1ccc(C(=C2C=CC(=[N+](CC)Cc3cccc(S(=O)(=O)O)c3)C=C2)c2ccc(O)cc2S(=O)(=O)[O-])cc1,outcome,[1],inactive
same,outcome,[2],inactive
same,outcome,[3],inactive
same,outcome,[4],inactive
same,outcome,[9],inactive
same,outcome,[8],inactive
same,outcome,[5],inactive
[Co],outcome,[1],inactive
same,outcome,[2],inactive
same,outcome,[6],inactive
same,outcome,[7],inactive
same,outcome,[4],inactive
same,outcome,[9],inactive
same,outcome,[8],inactive
CCCCCCOC(=O)c1ccccc1,outcome,[1],inactive
same,outcome,[2],inactive
same,outcome,[6],inactive
same,outcome,[3],inactive
same,outcome,[9],inactive
same,outcome,[8],inactive
same,outcome,[5],inactive
CC(C)OC(=O)c1ccccc1C(=O)OC(C)C,outcome,[1],inactive
same,outcome,[2],inactive
same,outcome,[6],inactive
same,outcome,[7],inactive
same,outcome,[4],inactive
same,outcome,[9],inactive
same,outcome,[8],inactive
same,outcome,[5],inactive
C(=C(c1ccccc1)c1ccccc1)c1ccccc1,AC50,[1],1.61 µM (active)
same,AC50,[2],1.52 µM (active)
same,AC50,[6],73.5 µM (active)
same,AC50,[7],76.8 µM (active)
same,AC50,[3],90.2 µM (active)
same,AC50,[4],81.3 µM (active)
same,outcome,[9],inactive
same,outcome,[8],inactive
same,outcome,[5],inactive
CC/C=C\CCOC(C)=O,outcome,[1],inactive
same,outcome,[2],inactive
same,outcome,[3],inactive
same,outcome,[9],inactive
same,outcome,[8],inactive
same,outcome,[5],inactive
C#C[C@]1(O)CC[C@H]2[C@@H]3CCc4cc(OC)ccc4[C@H]3CC[C@@]21C,AC50,[1],0.0277 µM (active)
same,AC50,[2],0.0294 µM (active)
same,AC50,[6],60.4 µM (active)
same,AC50,[7],46.8 µM (active)
same,outcome,[3],inactive
same,AC50,[4],78.8 µM (active)
same,outcome,[9],inactive
same,outcome,[8],inactive
same,outcome,[10],inactive
same,outcome,[11],inactive
same,AC50,[12],7.82 µM (active)
same,outcome,[13],inactive
same,outcome,[14],inactive
same,AC50,[15],3.58 µM (active)
same,outcome,[5],inactive
c1ccc(B(c2ccccc2)c2ccccc2)cc1,outcome,[1],inactive
same,AC50,[2],45.8 µM (active)
same,outcome,[6],inactive
same,outcome,[7],inactive
same,outcome,[3],inactive
same,outcome,[4],inactive
same,outcome,[9],inactive
same,outcome,[8],inactive
same,AC50,[10],33.7 µM (active)
same,AC50,[11],15 µM (active)
same,outcome,[12],inactive
same,outcome,[16],inactive
same,outcome,[13],inactive
same,AC50,[14],8.03 µM (active)
same,AC50,[15],12.6 µM (active)
same,outcome,[5],inactive
